The record followed here is PubChem BioAssay (EPA / NIEHS).

Calls of active or inactive are those of the source. Rule for the calls: active = hit-call score of the fitted dose curve at least 0.9, where 1 is the maximum; inactive = score below 0.9.

The assay is described as follows: CEETOX_H295R_CORTIC: CeeTox H295R High-throughput Steroidogenesis Assay for Corticosterone (CORTIC) (AID 2283437).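 Note: corticosterone secreted into medium quantified by mass spectrometry.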 Particulars: actives raise or lower the signal. The protocol:
CEETOX_H295R is a cell-based, multiplexed-readout assay that uses H295R, a human adrenal gland cell line, with measurements taken at 48 hours after chemical dosing in a 96-well plate.CEETOX_H295R_CORTIC is one of 23 assay component(s) measured or calculated from the CEETOX_H295R assay. It is designed to make measurements of hormone induction, a form of inducible reporter, as detected with absorbance signals by HPLC-MS-MS technology.Data from the assay component CEETOX_H295R_CORTIC was analyzed into 1 assay endpoint. This assay endpoint, CEETOX_H295R_CORTIC, was analyzed with bidirectional fitting relative to DMSO as the negative control and baseline of activity. Using a type of inducible reporter, gain or loss-of-signal activity using HPLC-MS-MS was used to understand synthesis of Corticosterone in H295R cell line at 48hr of chemical exposure. To generalize the intended target to other relatable targets, this assay endpoint is annotated to the steroid hormone intended target family, where the subfamily is glucocorticoids.
Cell culture and media preparation procedures were conducted in accordance with OECD Test No. 456 guidelines, with minor modifications. H295R cells (ATCC CRL-2128) were expanded for 5 passages and frozen in batches in liquid nitrogen. Prior to the steroidogenesis assay, H295R cells were thawed and passed at least 4 times. The maximum passage was 10. Cells were maintained in a 1:1 mixture of DMEM/F12 supplemented with 5ml/L ITS+ Premix (BD Bioscience) and 12.5 ml/L Nu-Serum (BD Bioscience). After seeding cells into 96-well plates at 50-60% confluency, cells were allowed to adhere overnight. Prior to chemical testing, culture medium was replaced with 175 uL medium containing 10 uM forskolin to stimulate steroidogenesis for 48 hours. Following prestimulation, forskolin medium was replaced with medium containing test chemical solubilized in DMSO (ensuring a final concentration of 0.1% DMSO). Test chemicals were incubated for 48 hours, then the medium was removed and split into 2 vials containing approximately 75uL each, and stored at -80 C prior to hormone analysis. For steroid quantification, media samples were shipped to OpAns, LLC (Durham, NC) on dry ice, and samples were thawed to room temperature prior to liquid-liquid extraction. Steroid hormones were extracted from media samples using methyl tertbutyl ether (MTBE). An extra derivatization with dansyl chloride was included for estrogen (estrone and estradiol) detection only. Steroid hormones were separated by HPLC, eluted using a reverse phase C18 gradient with electrospray positive ionization, followed by quantification by tandem mass spectrometry (MS/MS). Data were acquired on a MassHunter Workstation Acquisition version B03.01 (Agilent Technologies, Inc.) and processed using MassHunter Quantitative Analysis for QQQ. Accuracy was determined for each hormone analyte from 3 standards to determine upper and lower limits of quantification (ULOQ and LLOQ, respectively) using a 7-point standard curve. Precision and accuracy of the extraction and quantification methods were calculated as the percent relative standard deviation (%RSD) of the spiked standards and percent spiked standard recovered, respectively. […] Test medium was removed following chemical exposure, and cell viability was evaluated in the same wells by MTT. MTT procedures were as follows: after removal of test medium, 500 uL of 0.5 mg/ml of 3-[4,5-dimethylthiazol-2-y]2,5-diphenyltetrazoliumbromide solution was added to the cells. Following a 4-hour incubation at 37 C and 5% CO2 to allow formazan-crystal formation, the MTT solution was removed and blue formazan salt crystals were solubilized using 500uL anhydrous isopropanol with shaking for 20 minutes. Absorbance was read at 570 and 650nm using a Packard Fusion microplate reader. Background correction of absorbance units was used to determine percent change relative to controls. […]
Regarding `CC(C)(C)c1ccc(O)c(O)c1`, the molecule was classed as inactive.

`CC(C)(c1ccc(Oc2ccc(N)cc2)cc1)c1ccc(Oc2ccc(N)cc2)cc1`: the half-maximal activity concentration (AC50) (in general, the concentration at which the activity in the assay is half-maximal) is 0.229 µM (active).

As for `CC(C)CCOCCC(C)C`, the molecule was called inactive.

On to `Clc1ccc(Nc2nnc(Cc3ccncc3)c3ccccc23)cc1`, for which the AC50 was 2.38 µM (active). For the molecule `O=C(CCCN1CCC(O)(c2ccc(Cl)cc2)CC1)c1ccc(F)cc1`, the result was inactive. Consider `Oc1cc2ccccc2cc1O`, for which the outcome was inactive. In the case of `CCCCCc1ccc(O)cc1`, the AC50 was 21.9 µM (active).

As for `c1cc[nH]c1`, the molecule was called inactive. The same measure, in the same setting: next, `COc1cc([N+](=O)[O-])ccc1N`: “inactive”; `COc1cccc(O)c1`: “inactive”. On the same count and under the same terms, next, `Cc1cccc2c1ccc1ccccc12`: “inactive”; `O=C(NCc1ncc(C(F)(F)F)cc1Cl)c1c(Cl)cccc1Cl`: “inactive”; `C[C@]12CC[C@@H]3c4ccc(O)cc4CC[C@H]3[C@@H]1C[C@@H](O)[C@@H]2O`: “inactive”.

With `CCCCCC(C)OC(=O)COc1ccc(Cl)c2cccnc12` (centres undefined), the molecule was classed as inactive.
